Source: the supplement of paper PMC7156485
± gives the standard deviation of the averaged measurements.

What was measured:
Conditions in all cases: concentration: 10 µM; 24 h
HCC1569 [1] = test: cell number relative to DMSO (% of DMSO); higher = more cells (less growth inhibition / toxicity)
Outline: (§1)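 H1.0 nuclear intensity or cell number is expressed as percent of the plate control, with the median of replicates taken. HCC1569 and TDF cells were treated with compounds at 10 µM for 24 h at 37 °C, in triplicate, then fixed and immunostained for H1.0 with DAPI as a nuclear stain. HCC1569 values were smoothed to correct for positional effects.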

TDF [2] = test: as above
Outline: as §1

TDF [3] = test: H1.0 immunofluorescence intensity relative to DMSO (% of DMSO); higher = stronger H1.0 induction, active = 120 or more
Outline: as §1

HCC1569 [4] = test: H1.0 immunofluorescence intensity relative to DMSO (% of DMSO); higher = stronger H1.0 induction, active = 140 or more
Outline: as §1
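Throughout, for H1.0 immunofluorescence intensity relative to DMSO: TDF is a line of transformed human dermal fibroblasts of mesenchymal origin.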
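Throughout, for cell number relative to DMSO: TDF denotes transformed human dermal fibroblasts of mesenchymal origin.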

| Structure (SMILES) | cell number (HCC1569 [1]) | cell number (TDF [2]) | H1.0 immunofluorescence intensity (TDF [3]) | H1.0 immunofluorescence intensity (HCC1569 [4]) |
| --- | --- | --- | --- | --- |
| COc1ccc(C2CC(=O)c3c(O)cc(O)cc3O2)cc1O (configuration not stated) [Hesperitine] | 98.4 | 101 | 98.1 (inactive) | 92.8 (inactive) |
| COc1ccc2cc(C(C)C(=O)O)ccc2c1 (configuration not stated) [Naproxen] | 99.9 | 83.8 | 98.1 (inactive) | 109 (inactive) |
| N=C(N)c1ccc(OCCCCCOc2ccc(C(=N)N)cc2)cc1 [Pentamidine] | 101 | 104 | 92.3 (inactive) | 113 (inactive) |
| COc1cc(Cc2cnc(N)nc2N)cc(OC)c1OC [Trimethoprim] | 99 ± 1.6 | 95.9 ± 2.8 | 106 (inactive) | 107 (inactive) |
| CN1CCc2ccccc2Cc2[nH]c3ccccc3c2CC1 | 104 | 108 | 92.4 (inactive) | 100 (inactive) |
| Cn1c(=O)c2[nH]cnc2n(C)c1=O.Cn1c(=O)c2[nH]cnc2n(C)c1=O.NCCN [Aminophylline ethylenediamine] | 103 | 102 | 98.7 (inactive) | 93.8 (inactive) |
| CN1CCCC1c1cccnc1 (single isomer, unassigned; (-)) [(-)-Nicotine] | 99.2 | 114 | 94.2 (inactive) | 80 (inactive) |
| Clc1cccc(CNC2=Nc3ccccc3NC23CCNCC3)c1 | 99 | 89.6 | 106 (inactive) | 124 (inactive) |
| NC(=O)c1ccc(-c2nc(-c3ccc4c(c3)OCCO4)c(-c3ccccn3)[nH]2)cc1 | 97.4 | 108 | 94.2 (inactive) | 122 (inactive) |
| O=C1NC(c2cccc([N+](=O)[O-])c2)=CCN1c1ccccc1O | 104 | 104 | 95.6 (inactive) | 94.9 (inactive) |
| CCCCCC=CCC(O)C=CC=CC=CC(O)CCCC(=O)O [5(S),12(R)-DIHETE all trans] | 99.8 | 97 | 99.7 (inactive) | 101 (inactive) |
| CCCc1nn(C)c2c(=O)nc(-c3cc(S(=O)(=O)N4CCN(C)CC4)ccc3OCC)[nH]c12 [Sildenafil] | 101 | 94 | 95.1 (inactive) | 103 (inactive) |
| CN1CCc2cccc3c2C1Cc1ccc(O)c(O)c1-3.Cl [(R)-(-)-Apomorphine.HCl] | 98.4 | 98.9 | 89.1 (inactive) | 103 (inactive) |
| CN[C@H](CC(=O)O)C(=O)O [N-Methyl-D-aspartic acid] | 104 | 109 | 85.2 (inactive) | 98.8 (inactive) |
| Cc1nc(N)sc1-c1ccnc(Nc2ccc(N3CCOCC3)cc2)n1 | 62.2 | 42.5 | 105 (inactive) | 99.1 (inactive) |
| CN(C)CC=C(c1ccc(Br)cc1)c1cccnc1.Cl.Cl [Zimelidine dihydrochloride] | 99 | 86.6 | 107 (inactive) | 116 (inactive) |
| CC(OC(=O)c1ccc(F)cc1F)C(=O)N(C)C1CCS(=O)(=O)C1 (configuration not stated) [Cdk2/9 Inhibitor] | 48.9 | 29.1 | 110 (inactive) | 139 (inactive) |
| CCc1cc(CCC2(C3CCCC3)CC(O)=C(Cc3nc4nc(C)cc(C)n4n3)C(=O)O2)cc(CC)n1 (configuration not stated) | 97.3 | 106 | 87.6 (inactive) | 104 (inactive) |
| CC12CC3CC(C)(C1)CC(N)(C3)C2.Cl [Memantine hydrochloride] | 106 | 96 | 101 (inactive) | 98.3 (inactive) |
| CN(C)CCCOc1nn(Cc2ccccc2)c2ccccc12 [Benzydamine] | 100 | 83.7 | 104 (inactive) | 103 (inactive) |
| COc1ccc(COc2ccc(Cc3cnc(N)nc3N)cc2OC)cc1 [cFMS Receptor Tyrosine Kinase Inhibitor] | 100 | 93.7 | 98.1 (inactive) | 130 (inactive) |
| COc1cc(OC)c2cc(-c3ccncc3)cnc2c1.Cl.Cl [5,7-dimethoxy-3-(4-pyridinyl)quinoline dihydrochloride] | 105 | 102 | 92.4 (inactive) | 105 (inactive) |
| CC[N+](CC)(CC)CC(=O)Nc1c(C)cccc1C.[Br-] [Lidocaine N-ethyl bromide quaternary salt] | 106 | 108 | 88.4 (inactive) | 94.3 (inactive) |
